Laboratory results published in the supplement of paper PMC10849652.
Of roughly 8,800 targets only a part is listed; those with a hit were picked by preference. About 0.5% of all pairs of compound and target were hits.

Tests used:
Test in all cases: log2 fold change, soluble protein after heating vs DMSO (PISA); higher = thermal stabilisation; K562 lysate, 10 uM; active = over 0.2 and 3.5 SD of the protein, either way, in both replicates (recomputed)
[1] = compound: C#Cc1cccc(Nc2ncnc3cc(OCCOC)c(OCCOC)cc23)c1 [erlotinib]
In short: (§1)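 The values are log-two fold changes in thermal stability compared with solvent controls and come from duplicates. They were obtained by TMTpro 16plex LC-MS/MS, with channel sums equalised, on the supernatant after 21,000xg for 90 min. That supernatant came from crude K562 extract at 1 mg/mL protein treated with 10 μM compound for 30 min, heated for 3 min across 48°C-58°C, pooled and brought to 0.5% NP-40 at 4°C.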

[2] = compound: C/C(=N\NC(=O)C1=CC(=CC=C1)S(=O)(=O)N2CCOCC2)/C3=C(C=CC(=C3)Cl)O
In short: as §1

[3] = compound: C1=CC(=CC=C1C2=NC3=C(N2)C=C(C=C3)C(=O)N)OC4=CC=C(C=C4)Cl
In short: as §1

[4] = compound: C1=CC2=C(C=CC(=C2)/C=C\3/C(=O)NC(=NCC4=CC=CS4)S3)N=C1
In short: as §1

[5] = compound: C1=CC2=NC=CN=C2C=C1/C=C/3\C(=O)NC(=O)S3
In short: as §1

[6] = compound: C1=CC=C(C=C1)C2=NC(=C(N2)C3=CC=NC=C3)C4=CC(=C(C=C4)Cl)O
In short: as §1

[7] = compound: C1=CC=C2C(=C1)C3=NNC4=CC=CC(=C43)C2=O
In short: as §1

[8] = compound: C1CCN(C1)C(=O)NC2=CC=CC(=C2)NC3=NC=C(C(=N3)NCCC4=CN=CN4)Br
In short: as §1

[9] = compound: C1CN(CCC1(CC2=CC=C(C=C2)Cl)N)C3=NC=NC4=C3C=CN4
In short: as §1

[10] = compound: C1COCCN1CCN2C3=CC=CC=C3N=C2NC(=O)C4=CC(=CC=C4)[N+](=O)[O-] [IRAK-1-4 Inhibitor I]
In short: as §1

Measured: log2 fold change

PICALM (UniProt Q13492)
inactive: [1] -0.019 | [2] -0.035 | [3] 0.02 | [4] -0.021 | [5] 0.01 | [6] -0.06 | [7] -0.014 | [8] -0.016 | [9] 0.001 | [10] 0.026

PCBP2 (UniProt F8W0G4)
inactive: [1] -0.117 | [2] -0.36 | [3] -0.007 | [4] -0.102 | [5] 0.022 | [6] 0.005 | [7] -0.236 | [8] -0.241 | [9] 0.079 | [10] 0.093

PXMP4 (UniProt Q9Y6I8)
Chain of UniProt Q9Y6I8 (Q9Y6I8 whole entry, looked up): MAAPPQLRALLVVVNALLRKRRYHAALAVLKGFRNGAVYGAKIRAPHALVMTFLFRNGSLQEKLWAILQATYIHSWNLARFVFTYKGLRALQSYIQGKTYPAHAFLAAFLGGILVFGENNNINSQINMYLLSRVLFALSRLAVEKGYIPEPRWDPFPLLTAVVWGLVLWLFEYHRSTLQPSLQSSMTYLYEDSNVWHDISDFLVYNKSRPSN
inactive: [1] 0.024 | [2] 0.068 | [3] 0.084 | [4] -0.053 | [5] 0.013 | [6] 0.053 | [7] -0.038 | [8] 0.043 | [9] 0.022 | [10] 0.016

PI4K2A (UniProt Q9BTU6)
inactive: [1] -0.013 | [2] -0.005 | [3] -0.041 | [4] 0.021 | [5] -0.003 | [6] 0.02 | [7] 0.063 | [8] 0.002 | [9] 0.058 | [10] 0.003

PRKCB isoform 2 (UniProt P05771)
inactive: [1] 0.053 | [2] -0.191 | [3] 0.07 | [4] -0.043 | [5] -0.004 | [6] -0.064 | [7] -0.12 | [8] -0.149 | [9] 0.019 | [10] -0.02

PSTPIP2 (UniProt Q9H939)
inactive: [1] 0.002 | [2] 0.05 | [3] -0.028 | [4] 0.055 | [5] -0.031 | [6] -0.003 | [7] -0.122 | [8] 0.01 | [9] 0.005 | [10] 0.009

PUS3 (UniProt Q9BZE2)
inactive: [1] -0.014 | [2] 0.043 | [3] -0.028 | [4] -0.048 | [5] 0.048 | [6] -0.006 | [7] -0.064 | [8] -0.028 | [9] 0.097 | [10] -0.058

PDCD10 (UniProt Q9BUL8)
Chain of UniProt Q9BUL8 (Q9BUL8 whole entry, looked up): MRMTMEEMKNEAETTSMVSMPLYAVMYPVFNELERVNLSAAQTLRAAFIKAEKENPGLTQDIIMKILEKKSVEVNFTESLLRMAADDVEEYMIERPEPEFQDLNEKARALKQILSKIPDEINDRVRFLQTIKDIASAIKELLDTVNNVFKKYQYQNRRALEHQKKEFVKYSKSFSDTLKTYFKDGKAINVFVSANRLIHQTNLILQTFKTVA
inactive: [1] -0.029 | [2] -0.001 | [3] -0.009 | [4] -0.049 | [5] -0.028 | [6] -0.007 | [7] 0.087 | [8] 0.035 | [9] -0.025 | [10] -0.012

PDE4DIP isoform 4 (UniProt Q5VU43)
inactive: [1] 0.002 | [2] -0.026 | [3] 0.017 | [4] 0.004 | [5] -0.004 | [6] 0 | [7] -0.111 | [8] -0.009 | [9] 0.055 | [10] 0.024

PIGO (UniProt Q8TEQ8)
inactive: [1] 0.179 | [2] -0.423 | [3] -0.266 | [4] 0.242 | [5] 0.132 | [6] 0.001 | [7] -0.285 | [8] -0.001 | [9] 0.117 | [10] 0.114

PTK2B (UniProt Q14289)
inactive: [1] 0.024 | [2] -0.012 | [3] 0.001 | [4] -0.012 | [5] -0.053 | [6] 0.027 | [7] 0.066 | [8] 0.067 | [9] -0.068 | [10] 0.077

PLEKHF1 (UniProt Q96S99)
inactive: [1] 0.027 | [2] 0.032 | [3] -0.067 | [4] 0.006 | [5] 0.05 | [6] 0.017 | [7] -0.019 | [8] -0.032 | [9] 0.029 | [10] -0.024

QKI (UniProt Q96PU8)
inactive: [1] -0.023 | [2] -0.018 | [3] -0.001 | [4] -0.005 | [5] 0.012 | [6] -0.029 | [7] 0.012 | [8] 0.005 | [9] -0.034 | [10] 0.027

PWP1 (UniProt Q13610)
inactive: [1] -0.02 | [2] -0.025 | [3] 0.045 | [4] 0.057 | [5] 0.007 | [6] 0 | [7] 0.031 | [8] 0.008 | [9] -0.032 | [10] 0.005

PHKA2 (UniProt P46019)
inactive: [1] 0.048 | [2] -0.051 | [3] 0.032 | [4] 0.052 | [5] 0.044 | [6] -0.058 | [7] 0.012 | [8] 0.027 | [9] 0.033 | [10] 0.03

PFDN2 (UniProt Q9UHV9)
Chain of UniProt Q9UHV9 (Q9UHV9 whole entry, looked up): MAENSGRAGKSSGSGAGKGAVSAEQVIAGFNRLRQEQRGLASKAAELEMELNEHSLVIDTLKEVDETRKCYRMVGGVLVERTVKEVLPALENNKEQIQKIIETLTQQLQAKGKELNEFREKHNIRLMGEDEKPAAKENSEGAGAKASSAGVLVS
inactive: [1] -0.055 | [2] -0.003 | [3] -0.038 | [4] 0.006 | [5] 0 | [6] -0.027 | [7] 0.071 | [8] 0.043 | [9] -0.026 | [10] -0.015

POLR2G (UniProt P62487)
inactive: [1] 0.02 | [2] 0.012 | [3] 0.044 | [4] -0.005 | [5] 0.029 | [6] 0.022 | [7] 0.036 | [8] -0.002 | [9] 0.02 | [10] 0.03

PRKAR2B (UniProt P31323)
inactive: [1] 0 | [2] 0.066 | [3] -0.022 | [4] -0.025 | [5] 0.018 | [6] -0.03 | [7] -0.116 | [8] -0.16 | [9] -0.131 | [10] -0.016

PDCD6IP (UniProt Q8WUM4)
Chain of UniProt Q8WUM4 (Q8WUM4 whole entry, looked up): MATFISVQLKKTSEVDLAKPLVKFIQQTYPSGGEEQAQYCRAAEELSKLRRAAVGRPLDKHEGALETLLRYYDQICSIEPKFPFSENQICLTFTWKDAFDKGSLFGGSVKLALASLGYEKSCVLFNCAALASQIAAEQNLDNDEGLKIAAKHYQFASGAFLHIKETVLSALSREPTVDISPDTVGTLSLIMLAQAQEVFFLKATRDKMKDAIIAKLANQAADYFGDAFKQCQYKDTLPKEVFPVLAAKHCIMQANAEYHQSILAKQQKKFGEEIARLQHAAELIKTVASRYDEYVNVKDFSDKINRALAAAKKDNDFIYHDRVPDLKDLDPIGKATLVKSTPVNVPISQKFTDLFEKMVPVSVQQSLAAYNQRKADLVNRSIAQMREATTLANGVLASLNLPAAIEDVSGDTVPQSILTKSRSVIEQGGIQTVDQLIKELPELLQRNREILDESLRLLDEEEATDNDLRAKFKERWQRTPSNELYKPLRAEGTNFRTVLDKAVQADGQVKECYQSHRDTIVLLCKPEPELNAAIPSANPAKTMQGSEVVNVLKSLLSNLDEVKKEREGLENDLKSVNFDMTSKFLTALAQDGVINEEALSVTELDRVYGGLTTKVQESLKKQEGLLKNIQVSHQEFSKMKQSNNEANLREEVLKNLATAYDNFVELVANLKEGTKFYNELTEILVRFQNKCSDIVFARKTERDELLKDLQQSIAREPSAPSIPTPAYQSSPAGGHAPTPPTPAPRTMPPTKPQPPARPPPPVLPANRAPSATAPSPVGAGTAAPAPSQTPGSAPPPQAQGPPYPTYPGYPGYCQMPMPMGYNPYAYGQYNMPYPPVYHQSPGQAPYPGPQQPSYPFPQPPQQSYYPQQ
inactive: [1] -0.016 | [2] 0.021 | [3] -0.036 | [4] 0 | [5] 0.108 | [6] 0.03 | [7] 0.013 | [8] 0.07 | [9] 0.012 | [10] -0.094

PDS5A (UniProt Q29RF7)
inactive: [1] 0.043 | [2] -0.015 | [3] -0.029 | [4] 0.052 | [5] 0.032 | [6] 0.012 | [7] -0.038 | [8] -0.005 | [9] 0.001 | [10] -0.015

PHKB isoform 3 (UniProt Q93100)
Chain of UniProt Q93100 (Q93100 whole entry, looked up): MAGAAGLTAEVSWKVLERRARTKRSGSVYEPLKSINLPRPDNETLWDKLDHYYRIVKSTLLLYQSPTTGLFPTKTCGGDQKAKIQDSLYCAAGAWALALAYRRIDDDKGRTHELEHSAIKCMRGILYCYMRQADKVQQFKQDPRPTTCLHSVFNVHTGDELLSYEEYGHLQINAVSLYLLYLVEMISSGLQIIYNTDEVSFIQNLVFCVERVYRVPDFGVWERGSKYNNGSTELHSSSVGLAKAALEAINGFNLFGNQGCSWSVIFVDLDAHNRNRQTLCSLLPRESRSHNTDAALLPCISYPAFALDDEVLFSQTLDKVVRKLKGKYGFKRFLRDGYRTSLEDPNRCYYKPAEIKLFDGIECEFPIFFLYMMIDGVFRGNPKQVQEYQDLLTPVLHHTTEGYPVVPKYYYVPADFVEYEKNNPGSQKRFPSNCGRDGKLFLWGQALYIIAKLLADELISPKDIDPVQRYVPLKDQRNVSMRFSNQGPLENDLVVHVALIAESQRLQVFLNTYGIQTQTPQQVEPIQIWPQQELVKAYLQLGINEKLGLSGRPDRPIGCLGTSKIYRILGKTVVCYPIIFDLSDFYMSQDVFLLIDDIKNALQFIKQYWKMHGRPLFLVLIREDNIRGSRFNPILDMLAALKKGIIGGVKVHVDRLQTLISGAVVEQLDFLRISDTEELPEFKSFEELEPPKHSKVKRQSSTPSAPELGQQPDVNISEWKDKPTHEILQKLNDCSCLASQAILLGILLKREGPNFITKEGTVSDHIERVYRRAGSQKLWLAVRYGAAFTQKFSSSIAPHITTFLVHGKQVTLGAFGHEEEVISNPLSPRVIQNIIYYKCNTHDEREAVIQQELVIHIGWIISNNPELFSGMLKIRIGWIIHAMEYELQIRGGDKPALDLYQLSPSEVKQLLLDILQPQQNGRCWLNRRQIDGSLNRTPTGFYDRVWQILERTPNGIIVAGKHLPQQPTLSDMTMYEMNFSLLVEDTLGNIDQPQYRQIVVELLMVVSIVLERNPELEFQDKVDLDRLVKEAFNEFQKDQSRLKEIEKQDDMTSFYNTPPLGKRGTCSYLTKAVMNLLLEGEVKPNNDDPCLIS
inactive: [1] -0.053 | [2] -0.049 | [3] 0 | [4] 0.044 | [5] 0.082 | [6] 0.036 | [7] 0.142 | [8] 0.038 | [9] 0.01 | [10] 0.006

PRKDC (UniProt P78527)
inactive: [1] 0.021 | [2] -0.064 | [3] -0.029 | [4] 0.135 | [6] 0.037 | [7] 0.068 | [8] 0.122 | [9] -0.041 | [10] 0.02
active: [5] 0.927

PCF11 (UniProt O94913)
Chain of UniProt O94913 (O94913 whole entry, looked up): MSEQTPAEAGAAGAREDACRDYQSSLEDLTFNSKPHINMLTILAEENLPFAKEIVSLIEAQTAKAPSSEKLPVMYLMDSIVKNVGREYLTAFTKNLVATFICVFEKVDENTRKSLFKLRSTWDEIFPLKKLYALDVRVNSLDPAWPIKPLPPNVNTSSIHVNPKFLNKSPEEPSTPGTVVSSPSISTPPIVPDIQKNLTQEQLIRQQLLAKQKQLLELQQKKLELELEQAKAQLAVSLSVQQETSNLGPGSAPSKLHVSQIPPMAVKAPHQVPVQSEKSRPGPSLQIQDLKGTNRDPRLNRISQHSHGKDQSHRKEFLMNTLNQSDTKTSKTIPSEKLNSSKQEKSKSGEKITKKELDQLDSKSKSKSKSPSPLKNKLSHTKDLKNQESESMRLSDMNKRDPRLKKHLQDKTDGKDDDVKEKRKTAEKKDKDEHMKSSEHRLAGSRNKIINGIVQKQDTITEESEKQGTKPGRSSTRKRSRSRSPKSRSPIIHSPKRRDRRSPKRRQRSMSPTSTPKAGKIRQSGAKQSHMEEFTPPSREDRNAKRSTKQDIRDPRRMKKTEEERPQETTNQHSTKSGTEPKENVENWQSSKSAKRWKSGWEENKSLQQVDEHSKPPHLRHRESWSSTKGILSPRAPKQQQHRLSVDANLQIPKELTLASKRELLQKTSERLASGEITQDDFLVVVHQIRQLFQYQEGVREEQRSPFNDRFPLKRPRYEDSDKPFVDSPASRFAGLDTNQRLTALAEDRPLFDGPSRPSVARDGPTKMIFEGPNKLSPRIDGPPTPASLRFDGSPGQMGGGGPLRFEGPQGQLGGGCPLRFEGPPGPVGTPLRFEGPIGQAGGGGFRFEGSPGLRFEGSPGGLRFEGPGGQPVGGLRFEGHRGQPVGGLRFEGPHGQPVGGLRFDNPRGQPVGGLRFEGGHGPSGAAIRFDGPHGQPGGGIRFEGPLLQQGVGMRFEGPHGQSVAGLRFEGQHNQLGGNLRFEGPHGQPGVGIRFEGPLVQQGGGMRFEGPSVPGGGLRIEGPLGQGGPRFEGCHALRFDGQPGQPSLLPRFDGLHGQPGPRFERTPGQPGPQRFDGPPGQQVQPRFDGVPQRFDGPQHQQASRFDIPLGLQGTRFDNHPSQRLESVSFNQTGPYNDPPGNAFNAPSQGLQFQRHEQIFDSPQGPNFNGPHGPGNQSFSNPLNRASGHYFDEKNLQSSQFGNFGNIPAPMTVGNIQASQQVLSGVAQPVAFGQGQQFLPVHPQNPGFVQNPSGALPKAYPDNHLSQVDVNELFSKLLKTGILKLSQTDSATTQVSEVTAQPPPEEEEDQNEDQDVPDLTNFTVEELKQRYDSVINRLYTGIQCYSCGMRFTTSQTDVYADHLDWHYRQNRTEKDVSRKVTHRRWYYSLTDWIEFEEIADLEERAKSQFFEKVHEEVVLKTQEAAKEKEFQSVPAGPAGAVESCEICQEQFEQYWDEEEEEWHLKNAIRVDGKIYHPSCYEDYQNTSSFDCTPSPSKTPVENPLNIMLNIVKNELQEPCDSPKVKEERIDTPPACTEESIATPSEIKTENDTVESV
inactive: [1] 0.031 | [2] -0.063 | [3] 0.014 | [4] 0.008 | [5] -0.044 | [6] -0.025 | [7] -0.028 | [8] 0.005 | [9] 0.005 | [10] -0.017

PIK3R2 (UniProt O00459)
inactive: [1] -0.022 | [2] -0.02 | [3] -0.008 | [4] 0.097 | [5] 0.251 | [6] -0.09 | [7] 0.047 | [8] 0.068 | [9] -0.059 | [10] -0.01

PTPN7 isoform 3 (UniProt P35236)
inactive: [1] 0.032 | [2] -0.002 | [3] -0.028 | [4] -0.06 | [5] -0.026 | [6] -0.008 | [7] -0.03 | [8] 0.009 | [9] 0.045 | [10] 0.021

PIK3R1 (UniProt P27986)
Chain of UniProt P27986 (P27986 whole entry, looked up): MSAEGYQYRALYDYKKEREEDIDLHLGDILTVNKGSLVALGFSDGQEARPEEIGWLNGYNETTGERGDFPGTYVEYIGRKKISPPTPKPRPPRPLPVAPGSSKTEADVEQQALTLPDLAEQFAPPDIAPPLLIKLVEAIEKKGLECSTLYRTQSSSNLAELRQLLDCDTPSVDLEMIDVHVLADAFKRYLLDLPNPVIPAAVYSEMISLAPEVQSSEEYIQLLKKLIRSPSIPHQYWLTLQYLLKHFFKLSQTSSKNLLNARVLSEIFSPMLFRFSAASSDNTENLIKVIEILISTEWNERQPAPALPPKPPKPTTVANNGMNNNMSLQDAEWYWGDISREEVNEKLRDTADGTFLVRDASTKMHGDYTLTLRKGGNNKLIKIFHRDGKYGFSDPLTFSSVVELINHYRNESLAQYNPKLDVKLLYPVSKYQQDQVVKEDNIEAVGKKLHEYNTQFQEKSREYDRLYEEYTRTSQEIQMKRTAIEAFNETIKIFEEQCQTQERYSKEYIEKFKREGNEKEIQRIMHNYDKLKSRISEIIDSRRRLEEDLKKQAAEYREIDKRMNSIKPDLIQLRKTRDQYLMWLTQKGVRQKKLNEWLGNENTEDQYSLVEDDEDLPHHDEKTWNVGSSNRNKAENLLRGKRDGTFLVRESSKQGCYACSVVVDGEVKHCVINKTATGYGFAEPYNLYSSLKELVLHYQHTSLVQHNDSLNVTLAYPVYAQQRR
inactive: [1] -0.027 | [2] -0.4 | [3] 0.008 | [4] 0.069 | [6] 0.076 | [7] 0.089 | [8] -0.015 | [9] 0 | [10] 0.1
active: [5] 0.348

PIKFYVE (UniProt Q9Y2I7)
inactive: [1] -0.026 | [2] -0.008 | [3] -0.01 | [4] 0.005 | [5] -0.011 | [6] 0.03 | [7] -0.034 | [8] -0.039 | [9] 0.035 | [10] -0.004

POLR3E (UniProt Q9NVU0)
inactive: [1] 0.003 | [2] 0.003 | [3] -0.007 | [4] 0.017 | [5] 0.005 | [6] 0.006 | [7] -0.001 | [8] -0.03 | [9] -0.007 | [10] -0.016

PTPN6 isoform 4 (UniProt P29350)
inactive: [1] 0.054 | [2] 0.097 | [3] -0.03 | [4] -0.05 | [5] 0.047 | [6] 0.04 | [7] 0.033 | [8] -0.078 | [9] -0.224 | [10] -0.073

PCYT1B (UniProt Q9Y5K3)
inactive: [1] -0.016 | [2] 0.015 | [3] -0.006 | [4] 0.046 | [5] -0.03 | [6] 0.002 | [7] 0.044 | [8] -0.041 | [9] -0.032 | [10] -0.023

PRIM2 (UniProt P49643)
inactive: [1] 0.05 | [2] -0.12 | [3] 0.032 | [4] 0.007 | [5] -0.006 | [6] 0.011 | [7] 0.005 | [8] -0.016 | [9] 0.017 | [10] 0.027
